Compounds without any hit were thinned out: in the full panel of roughly 79,000, 15% have a hit. A number with no mark means an inactive call. Calls of active or inactive are those of the source. No stated cut-off is given here; in the data, active means growth inhibition above about 70%; inactive means the rest.
Columns and labels:
[1] = NCI Yeast Anticancer Drug Screen. Data for the rad50 strain (AID 155);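 further: 0% = growth of vehicle-only cultures of the same strain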; conditions: S. cerevisiae rad50 strain growth inhibition, stronger effect = higher value
Summary of the method: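 DNA repair mutant yeast, compound exposure, growth read-out; inhibition is taken relative to vehicle.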

[2] = NCI Yeast Anticancer Drug Screen. Data for the mec2-1 strain (AID 157); conditions: S. cerevisiae mec2-1 strain, stronger effect = higher value
Summary of the method: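 Mutant yeast (mec2-1) grown with compound; growth inhibition relative to vehicle control reported.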

[3] = NCI Yeast Anticancer Drug Screen. Data for the sgs1 mgt1 strain (AID 161);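 further: 0% = growth of cultures given vehicle only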; conditions: S. cerevisiae sgs1 mgt1 strain, stronger effect = higher value
Summary of the method: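 Compounds are added to genetically altered yeast, and growth is compared with cultures given vehicle alone to give percent inhibition.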

[4] = NCI Yeast Anticancer Drug Screen. Data for the cln2 rad14 strain (AID 165);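 further: 0% = growth equal to vehicle treated cultures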; conditions: S. cerevisiae cln2 rad14 strain, stronger effect = higher value
Summary of the method: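 Readout is yeast growth inhibition versus vehicle-treated controls, using a strain with cln2 and rad14 alterations exposed to compound.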

[5] = NCI Yeast Anticancer Drug Screen. Data for the bub3 strain (AID 167); conditions: S. cerevisiae bub3 mutant strain, stronger effect = higher value
Summary of the method: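 In this screen, a yeast mutant lacking normal mitotic checkpoint function is challenged with compound. Relative growth versus vehicle gives the inhibition value.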

[6] = NCI Yeast Anticancer Drug Screen. Data for the mlh1 rad18 strain (AID 175); conditions: S. cerevisiae mlh1 rad18 strain growth inhibition, stronger effect = higher value
Summary of the method: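 Genetically defined yeast (DNA repair-deficient) exposed to compounds; growth inhibition determined relative to vehicle.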

[7] = at 5.0 µM (retest, dose inferred, filed as 0.5)
[8] = at 50.0 µM (retest, dose inferred, filed as 5.0)

| Structure (SMILES) | growth inhibition [1, 7] | growth inhibition [1, 8] | growth inhibition ([1]; at 50.0 µM) | growth inhibition [2, 7] | growth inhibition [2, 8] | growth inhibition ([2]; at 50.0 µM) | growth inhibition [3, 7] | growth inhibition [3, 8] | growth inhibition ([3]; at 50.0 µM) | growth inhibition [4, 7] | growth inhibition [4, 8] | growth inhibition ([4]; at 50.0 µM) | growth inhibition [5, 7] | growth inhibition [5, 8] | growth inhibition ([5]; at 50.0 µM) | growth inhibition [6, 7] | growth inhibition [6, 8] | growth inhibition ([6]; at 50.0 µM) |
| --- | --- | --- | --- | --- | --- | --- | --- | --- | --- | --- | --- | --- | --- | --- | --- | --- | --- | --- |
| COc1ccc(-c2c(C#N)cc(OC)c(OC)c2OC)c(C=O)c1 | 2% | 24% | 43.4% | -5% | 29% | 31.8% | -19% | 62% | 40.9% | 0% | 11% | 80.2% (active) | -3% | 26% | 75% (active) | 11% | 57% | 76.3% (active) |
| CCC[CH2][Sn]1([CH2]CCC)[O]CC([CH2][Sn]([c]2ccccc2)([c]2ccccc2)[c]2ccccc2)[O]1 (configuration not stated) | 100% (active) | 100% (active) | 90.3% (active) | 97% (active) | 97% (active) | 91.7% (active) | 99% (active) | 99% (active) | 90.8% (active) | 99% (active) | 99% (active) | 91.7% (active) | 97% (active) | 97% (active) | 91.3% (active) | 98% (active) | 98% (active) | 89% (active) |
| C1CCC(CCNCCC2CCCCC2)CC1 | -1% | 99% (active) | 99% (active) | -15% | 99% (active) | 97.5% (active) | 25% | 99% (active) | 99% (active) | -15% | 99% (active) | 98.7% (active) | -8% | 99% (active) | 98.5% (active) | 8% | 99% (active) | 98.7% (active) |
| Clc1ccc(/C=N\Nc2c3ccccc3nc3ccccc23)cc1Cl | -5% | 25% | 71% (active) | 13% | 21% | 14.6% | 1% | 38% | 58.4% | -3% | 4% | 11.9% | 13% | 44% | 28.1% | 1% | 57% | 61.8% |
| COc1ccc2c(c1)CC[C@@H]1C2CC[C@]2(C)OC(=O)CCC12 (some centres not stated) | -23% | 98% (active) | 73.1% (active) | -5% | 89% (active) | 66.8% | -15% | 93% (active) | 77.1% (active) | -4% | 92% (active) | 67.3% | -31% | 97% (active) | 72.7% (active) | 12% | 97% (active) | 71.7% (active) |
| O=C(c1ccccc1)c1ccc2cccc(O)c2n1 | 19% | 63% | 88.8% (active) | -18% | 31% | 91.5% (active) | -11% | 55% | 90.8% (active) | 5% | 34% | 88.8% (active) | -21% | 77% (active) | 91.7% (active) | -19% | 77% (active) | 89.4% (active) |
| C/C(=N/NC(=S)Nc1ccc([N+](=O)[O-])cc1)c1cccc(/C(C)=N\NC(=S)Nc2ccc([N+](=O)[O-])cc2)n1 | 14% | 50% | 19.6% | 5% | 72% (active) | 0.15% | 15% | 87% (active) | 35.5% | 19% | 82% (active) | -7.35% | 21% | 94% (active) | 2.45% | 10% | 61% | 14.4% |
| COc1ccc2c(c1)sc(/C=C/c1ccc(O)c3ncccc13)[n+]2C | 12% | 88% (active) | 92.3% (active) | 49% | 92% (active) | 93.6% (active) | -53% | 94% (active) | 92% (active) | 3% | 86% (active) | 90.3% (active) | 19% | 86% (active) | 89.9% (active) | 62% | 92% (active) | 92.4% (active) |
| COC1OC(=O)CC1C1CC=C2C3CCC4CC(O)CCC4(C)C3CCC21C (configuration not stated) | 1% | 44% | 83.3% (active) | 3% | 85% (active) | 74.4% (active) | -22% | 86% (active) | 95% (active) | -8% | 77% (active) | 62.6% | -9% | 73% (active) | 64.8% | -5% | 92% (active) | 88.4% (active) |
| CCCCOC(c1ccccc1)N1CCCCC1 (configuration not stated) | 0% | 6% | 28.8% | 0% | 11% | -10.7% | -3% | 6% | 35.8% | -3% | -12% | -13.6% | -4% | -4% | 4.15% | -4% | -3% | 7.35% |
| CC1(C)c2ccccc2-c2nc3ccccc3cc2C1Br (configuration not stated) | -1% | 29% | 37.6% | -4% | 26% | 46.7% | -4% | 23% | 73.7% (active) | -22% | 4% | 44.3% | 2% | 59% | 95% (active) | -1% | 27% | 70.5% (active) |
| CC(=O)N1C(c2[nH]c3ccccc3c2Cc2ccccc2)CCN1c1ccccc1 (configuration not stated) | -27% | 94% (active) | 84.9% (active) | -14% | 98% (active) | 87% (active) | -20% | 94% (active) | 88.3% (active) | -12% | 96% (active) | 85.7% (active) | -18% | 96% (active) | 87.5% (active) | -27% | 95% (active) | 83.8% (active) |
| CCCCCCCCCCCCSC(=NCC)NCC | 89% (active) | 99% (active) | 99.6% (active) | 79% (active) | 100% (active) | 99.8% (active) | 98% (active) | 100% (active) | 48.8% | 59% | 99% (active) | 99.1% (active) | 96% (active) | 100% (active) | 99.6% (active) | 89% (active) | 99% (active) | 99.5% (active) |
| O=c1c(O)cc2c(O)oc3c(=O)c(O)c(O)c4c(O)oc1c2c43 | 58% | 96% (active) | 88.4% (active) | 23% | 93% (active) | 57.2% | 41% | 90% (active) | 67.2% | 12% | 90% (active) | 50.3% | 25% | 90% (active) | 85% (active) | 41% | 96% (active) | 66.2% |
| C/C(=N\NC(=S)NNC(=S)N1CCCc2ccccc21)c1ccccn1 | 3% | 96% (active) | 95.9% (active) | -16% | 96% (active) | 95.7% (active) | 30% | 97% (active) | 96.7% (active) | -23% | 96% (active) | 95.8% (active) | -6% | 97% (active) | 90.7% (active) | 5% | 95% (active) | 95.6% (active) |
| CN(C)CCN(C)CCC(=O)/C=C/c1ccccc1 | 95% (active) | 99% (active) | 87.9% (active) | 100% (active) | 99% (active) | 84.3% (active) | 98% (active) | 99% (active) | 99.5% (active) | 86% (active) | 99% (active) | 96% (active) | 99% (active) | 99% (active) | 98.2% (active) | 99% (active) | 99% (active) | 99.5% (active) |
| COc1ccc(C(=O)C2Cc3c(ccc4ccccc34)OC2=O)cc1 (configuration not stated) | 4% | 1% | 2.05% | -2% | -11% | -1.25% | -3% | 2% | -7.8% | 7% | 1% | 20.1% | -1% | -2% | -30.4% | -5% | -5% | -11.3% |
| O=C(OCc1ccc2c(c1)OCO2)c1ccc(Cl)cc1 | 19% | 23% | -0.55% | -4% | 68% | -4.55% | 9% | 46% | -6.3% | -43% | -7% | 0.05% | -1% | 61% | 13.9% | 4% | 57% | -19.6% |
| c1ccc(SSc2ccccn2)nc1 | 17% | 99% (active) | 96.5% (active) | 69% | 99% (active) | 99.7% (active) | 49% | 99% (active) | 53.1% | 0% | 99% (active) | 99.5% (active) | 50% | 99% (active) | 99.5% (active) | 62% | 99% (active) | 99.5% (active) |

Reference: PubChem BioAssay (NCI)
